Consider 6 compounds from PubChem BioAssay (EPA / NIEHS).

In assay [1] the target is Paired box protein Pax-6 (Homo sapiens) (UniProt P26367). Nature of the assay: ATG_Pax6_CIS: Attagene CIS-FACTORIAL HepG2 Assay for human Paired Box 6 (PAX6) (AID 2282956). Conditions: HepG2 CIS-FACTORIAL PAX6 reporter transcription, RNA readout; actives raise or lower the signal. Summed up: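 HepG2 cells transiently transfected with multiplexed cis-promoter reporter units (endogenous TF activity) were dosed for 24 h. Reporter mRNA was quantified by RT-PCR, 6-FAM labeling, HpaI digestion and capillary electrophoresis; bidirectional fitting versus DMSO baseline.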

The nature of assay [2]: ATG_PXRE_CIS: Attagene CIS-FACTORIAL HepG2 Assay for human Pregnane X Receptor Element (PXRE) (AID 2282957). Particulars: HepG2 Attagene CIS-FACTORIAL PXRE reporter, mRNA; actives raise or lower the signal. The gist of the method: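 HepG2 cells transiently transfected with cis-regulated multiple reporter transcription units; endogenous factor activity measured as reporter mRNA 24 h after dosing. RT-PCR, fluorescent primer extension, HpaI digestion, capillary electrophoresis; bidirectional fit versus DMSO baseline.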

The nature of assay [3]: ATG_RORE_CIS: Attagene CIS-FACTORIAL HepG2 Assay for human RAR-related Orphan Receptor Element (RORE) (AID 2282959). Conditions: HepG2 Attagene cis-factorial RORE reporter, mRNA; actives raise or lower the signal. Summed up: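 HepG2 cells carrying transiently transfected cis-regulated reporter units; RORE-driven reporter mRNA quantified 24 h post-dosing by RT-PCR, 6-FAM primer extension, HpaI digestion and capillary electrophoresis. Bidirectional fit versus DMSO.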

Assay [4] can be described thus: ATG_Sox_CIS: Attagene CIS-FACTORIAL HepG2 Assay for human SRY-box transcription factor (SOX) (AID 2282960). Conditions: HepG2 Attagene cis-factorial SOX reporter, mRNA; actives raise or lower the signal. The gist of the method: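 HepG2 cells transiently transfected with multiple cis-regulated reporter units, then dosed for 24 h. Reporter mRNA quantified by RT-PCR, fluorescent labelling, HpaI digestion and capillary electrophoresis; bidirectional fit versus DMSO.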

For assay [5], the target named is Transcription factor Sp1 (Homo sapiens) (UniProt P08047). The experiment in a line: ATG_Sp1_CIS: Attagene CIS-FACTORIAL HepG2 Assay for human Specificity Protein 1 (Sp1) (AID 2282961). Particulars: HepG2 Sp1 cis-reporter transcription, actives raise or lower the signal. The gist of the method:
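HepG2 cells transiently transfected with multiplexed cis-regulated reporter constructs, chemical exposure 24 h. Reporter mRNA quantified by RT-PCR with capillary electrophoresis; bidirectional fit relative to DMSO.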

The nature of assay [6]: ATG_SREBP_CIS: Attagene CIS-FACTORIAL HepG2 Assay for human Sterol Regulatory Element Binding (SREBP) (AID 2282962). Particulars: HepG2 Attagene cis-factorial SREBP reporter, mRNA; actives raise or lower the signal. Summed up: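 HepG2 cells transiently transfected with multiplexed cis-element reporter units report endogenous transcription factor activity. After 24 h of chemical exposure, reporter mRNA was quantified by RT-PCR, 6-FAM labelling, HpaI digestion and capillary electrophoresis; bidirectional fits used DMSO as baseline.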

Assay [7] deals with Signal transducer and activator of transcription 3 (Homo sapiens) (UniProt P40763). The experiment in a line: ATG_STAT3_CIS: Attagene CIS-FACTORIAL HepG2 Assay for human Signal Transducer and Activator of Transcription 3 (STAT3) (AID 2282963). Particulars: HepG2, Attagene cis-factorial STAT3 reporter transcription; actives raise or lower the signal. The gist of the method: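 Values derive from bidirectional fits relative to DMSO of reporter mRNA levels, measured by RT-PCR with capillary electrophoresis, in HepG2 cells carrying transiently transfected cis-regulated reporter units and exposed 24 h.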

Assay [8] can be described thus: ATG_TA_CIS: Attagene CIS-FACTORIAL HepG2 Assay for human TA Basal Promoter (AID 2282964). Particulars: HepG2 Attagene CIS-factorial TA basal promoter reporter; actives raise or lower the signal. Summed up:
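Background-control readout: TA basal promoter reporter mRNA, fitted in both directions relative to DMSO. Measured by RT-PCR and capillary electrophoresis 24 hours after treating HepG2 human liver cells transiently carrying multiplexed cis-regulated reporter constructs.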

The nature of assay [9]: ATG_TCF_b_cat_CIS: Attagene CIS-FACTORIAL HepG2 Assay for human T-Cell-Factor with beta-catenin (TCF/b-cat) (AID 2282965). Conditions: HepG2 TCF/beta-catenin cis-reporter transcription, actives raise or lower the signal. Summed up:
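HepG2, transient MRTU transfection, cis-element-driven reporters (endogenous TFs). 24 h compound exposure. Readout: reporter mRNA by RT-PCR + 6-FAM primer extension, HpaI digest, capillary electrophoresis. Gain/loss fit vs DMSO baseline.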

Assay [10] in a line: ATG_TAL_CIS: Attagene CIS-FACTORIAL HepG2 Assay for human TAL Basal Promoter (AID 2282966).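 Further: background control endpoint measuring basal TAL promoter reporter mRNA not a specific factor.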 Particulars: HepG2 Attagene cis-factorial TAL promoter reporter; actives raise or lower the signal. Summed up: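 HepG2 cells were transiently transfected with promoter-driven multiplexed reporter units and dosed for 24 h. Reporter mRNA was measured by RT-PCR with capillary electrophoresis fluorescence; bidirectional fits used DMSO as baseline, serving as a background control.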

Assay [11] in a line: ATG_TGFb_CIS: Attagene CIS-FACTORIAL HepG2 Assay for human Transforming Growth Factor (TGF) (AID 2282967). Conditions: HepG2 Attagene CIS TGFb reporter, mRNA transcription; actives raise or lower the signal. The gist of the method:
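Endogenous TGFB1-linked transcription factor activity read as reporter mRNA via RT-PCR and capillary electrophoresis, 24 h after dosing transiently transfected HepG2 cells. Gain or loss of signal fitted relative to DMSO.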

The nature of assay [12]: ATG_VDRE_CIS: Attagene CIS-FACTORIAL HepG2 Assay for human Vitamin D Receptor Element (VDRE) (AID 2282968). Conditions: HepG2 VDRE cis-reporter transcription, actives raise or lower the signal. Summed up: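 Cell-based multiplexed reporter format in human liver HepG2 cells, 24 h post-dose. Fluorescence from capillary electrophoresis of reporter cDNA gives the signal, with DMSO as negative control and baseline.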

The target of assay [13] is X-box-binding protein 1 (Homo sapiens) (UniProt P17861). The experiment in a line: ATG_Xbp1_CIS: Attagene CIS-FACTORIAL HepG2 Assay for human X-box Binding Protein 1 (XBP1) (AID 2282972). Conditions: HepG2 XBP1 cis-element reporter, Attagene multiplex; actives raise or lower the signal. The gist of the method:
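HepG2 cells transiently transfected with cis-regulated multiple reporter transcription units; endogenous transcription factor activity measured 24 hours after chemical dosing. Reporter mRNA quantified by RT-PCR, 6-FAM primer extension, HpaI digestion and capillary electrophoresis; bidirectional fitting versus DMSO.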

Assay [14] addresses Glucocorticoid receptor (Homo sapiens) (UniProt P04150). The experiment in a line: ATG_GR_TRANS: Attagene TRANS-FACTORIAL HepG2 Assay for human Glucocorticoid Receptor (GR) (AID 2282978; active means hit-call score of the fitted dose curve at least 0.9, where 1 is the maximum;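 further: activators score as hits since higher reporter transcript over DMSO is fitted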). Conditions: HepG2 Attagene TRANS GR reporter, mRNA transcription. The gist of the method:
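HepG2 cells transiently transfected with GAL4-UAS reporter units and exogenous GR-Gal4 chimera, dosed 24 h. Reporter mRNA by RT-PCR, FAM labeling, HpaI digest and capillary electrophoresis; gain-of-signal fit versus DMSO.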

The target in assay [15] is Nuclear receptor subfamily 1 group I member 3 (Homo sapiens) (UniProt Q14994). Nature of the assay: ATG_CAR_TRANS: Attagene TRANS-FACTORIAL HepG2 Assay for human Constitutive Androstane Receptor (CAR) (AID 2282969; active means hit-call score of the fitted dose curve at least 0.9, where 1 is the maximum;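 further: activators raise reporter mRNA above DMSO so AC50 marks induction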). Particulars: HepG2 Attagene TRANS-FACTORIAL CAR reporter. Summed up: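 HepG2 cells transiently transfected with GAL4-UAS reporter units; TRANS format reads activity of exogenous chimeric NR-Gal4 protein. After 24 h dosing, reporter mRNA quantified by RT-PCR, 6-FAM labelling and capillary electrophoresis; gain of signal fitted against DMSO.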

A short description of assay [16]: ATG_M_19_TRANS: Attagene TRANS-FACTORIAL HepG2 Assay for M19 Transcription Factor (Internal Marker) (AID 2282974; active means hit-call score of the fitted dose curve at least 0.9, where 1 is the maximum). Particulars: HepG2 Attagene TRANS-FACTORIAL M19 internal marker reporter. The gist of the method: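 HepG2 transiently transfected with GAL4-UAS multiplex reporter constructs, exposed 24 h; reporter RNA quantified by RT-PCR, 6-FAM labeling, HpaI digestion and capillary electrophoresis; internal background marker fitted upward versus DMSO.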

Assay [17] deals with Estrogen-related receptor gamma (Homo sapiens) (UniProt P62508). Nature of the assay: ATG_ERRg_TRANS: Attagene TRANS-FACTORIAL HepG2 Assay for human Estrogen-Related Receptor gamma (ERRg) (AID 2282977; active means hit-call score of the fitted dose curve at least 0.9, where 1 is the maximum;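 further: hits increase reporter signal over DMSO so potencies reflect activators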). Particulars: HepG2 Attagene TRANS reporter, ERRg transactivation. The gist of the method: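 HepG2 cells transiently transfected with multiplexed GAL4-UAS reporter units and chimeric NR-Gal4 constructs were exposed to test chemicals for 24 h. Reporter mRNA was measured by RT-PCR, 6-FAM primer extension, HpaI digestion and capillary electrophoresis; gain-of-signal versus DMSO.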

Assay [18] in a line: ATG_GAL4_TRANS: Attagene TRANS-FACTORIAL HepG2 Assay for GAL4 (Internal Marker) (AID 2282976; active means hit-call score of the fitted dose curve at least 0.9, where 1 is the maximum). Particulars: HepG2 Attagene TRANS GAL4 internal marker reporter. Summed up: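 HepG2 cells transiently transfected with multiplexed GAL4-UAS reporter constructs were dosed for 24 h. Reporter mRNA was measured by RT-PCR, 6-FAM primer extension, HpaI digestion and capillary electrophoresis, and gain of signal was fitted relative to DMSO.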

In general, AC50 refers to the concentration at which the activity in the assay is half-maximal.

Inconclusive results are not listed. Calls of active or inactive are those of the source. How the source made its calls, unless noted: active means hit-call score of the fitted dose curve at least 0.9, where 1 is the maximum; inactive means score below 0.9.

Signal transducer and activator of transcription 3 (Homo sapiens), sequence (P40763 whole entry, looked up): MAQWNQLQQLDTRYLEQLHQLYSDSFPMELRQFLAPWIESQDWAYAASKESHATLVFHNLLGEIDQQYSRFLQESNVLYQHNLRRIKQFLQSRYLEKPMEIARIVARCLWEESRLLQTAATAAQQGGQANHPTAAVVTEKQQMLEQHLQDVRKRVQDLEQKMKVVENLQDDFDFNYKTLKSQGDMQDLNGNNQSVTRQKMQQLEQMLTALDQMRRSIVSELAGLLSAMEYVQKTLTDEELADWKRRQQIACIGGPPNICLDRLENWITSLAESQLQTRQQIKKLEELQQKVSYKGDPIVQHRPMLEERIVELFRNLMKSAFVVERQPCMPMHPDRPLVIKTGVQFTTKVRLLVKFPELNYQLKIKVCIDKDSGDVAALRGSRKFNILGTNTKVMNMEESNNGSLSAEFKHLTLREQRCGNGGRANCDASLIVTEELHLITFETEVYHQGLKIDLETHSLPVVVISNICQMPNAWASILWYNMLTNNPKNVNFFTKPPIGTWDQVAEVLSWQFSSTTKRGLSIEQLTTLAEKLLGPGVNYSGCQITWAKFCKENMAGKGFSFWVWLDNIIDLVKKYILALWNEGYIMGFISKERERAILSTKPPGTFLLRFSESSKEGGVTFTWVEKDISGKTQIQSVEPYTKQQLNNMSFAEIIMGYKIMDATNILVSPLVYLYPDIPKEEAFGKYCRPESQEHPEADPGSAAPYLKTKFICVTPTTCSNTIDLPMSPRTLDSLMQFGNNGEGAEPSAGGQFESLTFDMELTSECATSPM
Nuclear receptor subfamily 1 group I member 3 (Homo sapiens), sequence (Q14994 whole entry, looked up, the tested form may be a part): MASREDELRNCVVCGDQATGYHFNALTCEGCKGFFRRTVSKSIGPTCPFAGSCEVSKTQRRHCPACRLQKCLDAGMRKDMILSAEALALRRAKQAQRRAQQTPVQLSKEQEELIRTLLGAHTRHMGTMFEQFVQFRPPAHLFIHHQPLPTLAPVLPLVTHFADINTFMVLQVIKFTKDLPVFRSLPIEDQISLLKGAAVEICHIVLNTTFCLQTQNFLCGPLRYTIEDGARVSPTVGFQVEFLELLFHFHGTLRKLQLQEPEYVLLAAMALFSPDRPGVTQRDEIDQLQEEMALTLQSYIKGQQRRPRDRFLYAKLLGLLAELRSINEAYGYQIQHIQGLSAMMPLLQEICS
Transcription factor Sp1 (Homo sapiens), sequence (P08047 whole entry, looked up): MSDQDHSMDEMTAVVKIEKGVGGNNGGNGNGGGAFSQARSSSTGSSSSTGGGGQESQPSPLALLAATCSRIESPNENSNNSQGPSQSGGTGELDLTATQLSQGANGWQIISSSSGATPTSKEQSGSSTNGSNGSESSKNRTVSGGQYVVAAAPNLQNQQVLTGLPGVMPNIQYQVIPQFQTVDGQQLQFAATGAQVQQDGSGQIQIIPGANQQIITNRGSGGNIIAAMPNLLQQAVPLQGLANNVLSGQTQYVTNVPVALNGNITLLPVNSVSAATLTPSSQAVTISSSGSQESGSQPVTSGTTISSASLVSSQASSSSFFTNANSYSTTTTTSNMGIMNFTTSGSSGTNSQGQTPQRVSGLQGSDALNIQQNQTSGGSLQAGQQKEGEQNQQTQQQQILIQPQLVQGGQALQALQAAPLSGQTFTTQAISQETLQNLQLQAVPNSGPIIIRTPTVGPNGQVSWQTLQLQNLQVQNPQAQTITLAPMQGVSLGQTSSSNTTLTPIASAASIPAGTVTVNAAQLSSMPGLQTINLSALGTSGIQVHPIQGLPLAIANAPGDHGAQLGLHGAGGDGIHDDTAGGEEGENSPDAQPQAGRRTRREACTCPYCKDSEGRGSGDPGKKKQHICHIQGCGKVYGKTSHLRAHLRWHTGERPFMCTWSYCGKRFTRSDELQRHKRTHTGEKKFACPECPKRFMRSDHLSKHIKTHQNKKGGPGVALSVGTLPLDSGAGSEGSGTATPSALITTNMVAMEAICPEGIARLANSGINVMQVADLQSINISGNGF
Paired box protein Pax-6 (Homo sapiens), sequence (P26367 whole entry, looked up): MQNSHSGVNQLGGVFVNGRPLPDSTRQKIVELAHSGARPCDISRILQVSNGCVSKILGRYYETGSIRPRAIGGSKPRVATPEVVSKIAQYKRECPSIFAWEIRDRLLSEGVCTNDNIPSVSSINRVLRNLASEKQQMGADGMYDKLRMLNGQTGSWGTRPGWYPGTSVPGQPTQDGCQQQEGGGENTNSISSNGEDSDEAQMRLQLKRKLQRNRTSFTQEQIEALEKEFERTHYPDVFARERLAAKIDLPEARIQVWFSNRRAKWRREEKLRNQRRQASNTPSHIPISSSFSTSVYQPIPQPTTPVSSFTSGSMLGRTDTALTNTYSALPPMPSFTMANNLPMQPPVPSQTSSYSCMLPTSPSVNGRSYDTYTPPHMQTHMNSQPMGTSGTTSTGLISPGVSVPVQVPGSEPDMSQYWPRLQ
X-box-binding protein 1 (Homo sapiens), sequence (P17861 whole entry, looked up): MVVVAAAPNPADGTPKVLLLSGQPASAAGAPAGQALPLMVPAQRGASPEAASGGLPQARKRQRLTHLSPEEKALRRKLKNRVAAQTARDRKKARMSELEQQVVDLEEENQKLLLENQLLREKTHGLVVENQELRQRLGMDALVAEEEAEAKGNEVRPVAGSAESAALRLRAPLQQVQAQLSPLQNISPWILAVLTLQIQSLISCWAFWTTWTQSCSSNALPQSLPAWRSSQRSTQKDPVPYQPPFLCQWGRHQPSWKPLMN
Glucocorticoid receptor (Homo sapiens), sequence (P04150 whole entry, looked up, the tested form may be a part): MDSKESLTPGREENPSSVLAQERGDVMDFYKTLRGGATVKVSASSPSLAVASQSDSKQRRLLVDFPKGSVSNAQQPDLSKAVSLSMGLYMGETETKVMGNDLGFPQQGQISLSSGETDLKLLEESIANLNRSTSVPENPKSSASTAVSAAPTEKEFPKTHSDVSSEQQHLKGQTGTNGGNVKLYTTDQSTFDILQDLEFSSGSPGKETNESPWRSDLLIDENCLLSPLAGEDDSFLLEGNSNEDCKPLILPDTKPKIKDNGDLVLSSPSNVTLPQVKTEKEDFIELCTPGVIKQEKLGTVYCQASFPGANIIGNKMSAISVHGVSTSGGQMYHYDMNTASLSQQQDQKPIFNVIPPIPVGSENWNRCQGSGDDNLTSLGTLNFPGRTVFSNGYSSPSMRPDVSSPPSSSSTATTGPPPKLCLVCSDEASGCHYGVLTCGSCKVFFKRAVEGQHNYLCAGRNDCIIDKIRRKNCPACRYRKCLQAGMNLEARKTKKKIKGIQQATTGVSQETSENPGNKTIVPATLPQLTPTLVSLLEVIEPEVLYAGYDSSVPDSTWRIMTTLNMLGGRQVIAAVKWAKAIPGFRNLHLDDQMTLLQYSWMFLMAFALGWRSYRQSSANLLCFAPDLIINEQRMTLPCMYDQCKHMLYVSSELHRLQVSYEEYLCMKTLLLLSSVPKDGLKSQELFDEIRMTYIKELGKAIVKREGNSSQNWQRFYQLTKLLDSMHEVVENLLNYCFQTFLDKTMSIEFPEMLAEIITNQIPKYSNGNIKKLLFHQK
Estrogen-related receptor gamma (Homo sapiens), sequence (P62508 whole entry, looked up, the tested form may be a part): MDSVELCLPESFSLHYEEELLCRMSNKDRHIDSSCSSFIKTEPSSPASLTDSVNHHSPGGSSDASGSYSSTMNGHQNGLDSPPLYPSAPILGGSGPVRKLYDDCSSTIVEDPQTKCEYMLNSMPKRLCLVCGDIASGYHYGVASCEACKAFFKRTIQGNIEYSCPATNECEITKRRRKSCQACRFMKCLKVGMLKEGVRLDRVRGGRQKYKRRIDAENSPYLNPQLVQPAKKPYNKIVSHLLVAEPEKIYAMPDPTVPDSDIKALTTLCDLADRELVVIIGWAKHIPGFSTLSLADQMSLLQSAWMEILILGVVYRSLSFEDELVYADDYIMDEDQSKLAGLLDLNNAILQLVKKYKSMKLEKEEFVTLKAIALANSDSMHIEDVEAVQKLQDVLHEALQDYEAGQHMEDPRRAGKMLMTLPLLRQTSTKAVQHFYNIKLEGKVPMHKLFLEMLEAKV

With `COC(=O)c1ccccc1O`, the call in [1], in assay [2], in assay [3], in [4], in assay [5] and in assay [6] was inactive. Further, the compound was classed as inactive in assay [7], in assay [8], in assay [9], in [10] and in [11]. In addition, in [12], the concentration at half-maximal activity (AC50) is 26.4 µM (active).
Turning to `CCOCCO`, the compound was classed as inactive in assay [1], in assay [2], in [3], in assay [4], in assay [5] and in assay [6]. For the same compound, the compound was called inactive in assay [7], in assay [8], in [9], in [10], in [11] and in [12]. Moreover, the result in assay [13] and in assay [14] was inactive.
`Cn1c(=O)c2c(ncn2C)n(C)c1=O`: the result in assay [1], in assay [2], in assay [3], in [5], in assay [6] and in assay [7] was inactive. The compound was called inactive in assay [8], in assay [9], in [10], in assay [11], in assay [15] and in [13]. The call in [16] and in assay [17] was inactive.
`C=CC(=C)CCC=C(C)C`: the compound was classed as inactive in [1], in assay [3], in assay [4], in assay [5], in [6] and in assay [7]. Besides, the result in [8], in assay [9], in [10], in assay [11], in [12] and in assay [15] was inactive. Besides, the AC50 in assay [2] was 18.8 µM (active).
`CCOCCOCCOCCO`: the compound was called inactive in assay [1], in [2], in [3], in assay [4], in assay [5] and in assay [6]. Moreover, the call in [7], in assay [8], in assay [9], in [10], in assay [11] and in assay [12] was inactive. Besides, the result in [16] and in [18] was inactive.
Turning to `CC(C)(O)c1coc(S(=O)(=O)NC(=O)Nc2c3c(cc4c2CCC4)CCC3)c1`, the result in assay [1], in assay [3], in assay [5], in assay [6], in assay [7] and in [8] was inactive. The compound was called inactive in [9], in assay [10], in assay [11], in [15], in assay [13] and in assay [16]. Further, the outcome in [18] and in assay [14] was inactive. For the same compound, the AC50 in [2] was 26.9 µM (active); in assay [12] it was 44.5 µM (active).
